This note sets out measurements from the supplement of paper PMC8007513.

In this test the test system is Trichoderma virens ATCC 9645. Nature of the test: growth yield (OD600) with compound + IPBC relative to untreated control; higher = less growth inhibition. Particulars: compound concentration: 100 uM, IPBC concentration: 200 ng/ml. An outline of the steps: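 Trichoderma virens ATCC 9645 spores at 15,000 spores ml^−1 in potato dextrose broth were exposed in 96-well plates to library compounds at 100 μM final, with or without a biocide at 200 ng ml^−1. After growth at 30 °C, OD600 was read at 40 h and 72 h. Values are growth relative to the control without either agent, averaged over duplicate screens.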

Molecules are shown by their SMILES. Where a name gives a salt, the structure may show the parent alone. ± gives the standard error. About 130 (10%) of roughly 1,300 compounds showed an effect of 50% or more. The list comes from a sample in which strong results are over-represented; it also holds similar structures and randomly drawn compounds.

As for `CC[C@@]1([C@@H]2O[C@@H]([C@H]3O[C@@](O)(CO)[C@H](C)C[C@@H]3C)C[C@@H]2C)CC[C@H]([C@]2(C)CC[C@]3(C[C@H](O)[C@@H](C)[C@@H]([C@@H](C)[C@@H](OC)[C@H](C)C(=O)O)O3)O2)O1` [Monensin sodium salt] + CCCCNC(=O)OCC#CI [3-iodo-2-propynyl butylcarbamate (IPBC)], the growth yield reads like this: (40 h) 79.4 ± 9.8%; (72 h) 89.6 ± 9.2%.

For `CC(Cc1cccc(C(F)(F)F)c1)NCCOC(=O)c1ccccc1` (stereo not given) [Benfluorex] + CCCCNC(=O)OCC#CI [3-iodo-2-propynyl butylcarbamate (IPBC)], the growth yield (40 h) was found to be 56.4 ± 1.8% and the growth yield (72 h) is 81.8 ± 1.5%.

Regarding `Cc1cccc(Nc2ccncc2S(=O)(=O)NC(=O)NC(C)C)c1` [Torsemide] + CCCCNC(=O)OCC#CI [3-iodo-2-propynyl butylcarbamate (IPBC)], the growth yield amounted to 95.3% (40 h) and 114 ± 17% (72 h).

Regarding `CNCC[C@@H](Oc1cccc2ccccc12)c1cccs1` [(R)-Duloxetine hydrochloride] + CCCCNC(=O)OCC#CI [3-iodo-2-propynyl butylcarbamate (IPBC)], the growth yield by setting is: (40 h) 61.6 ± 3.8%; (72 h) 90.3 ± 0.1%.

Take `O=C(O)CCCC[C@@H]1SC[C@@H]2NC(=O)N[C@@H]21` [Biotin] + CCCCNC(=O)OCC#CI [3-iodo-2-propynyl butylcarbamate (IPBC)]: the growth yield was 85.3 ± 3.3% (40 h) and 91.03 ± 0.84% (72 h).

In the case of `C=C1C[C@@H]2[C@H](CC[C@]3(C)C(=O)CC[C@@H]23)[C@@]2(C)C=CC(=O)C=C12` [Exemestane] + CCCCNC(=O)OCC#CI [3-iodo-2-propynyl butylcarbamate (IPBC)], the growth yield is 63.5 ± 0.64% (40 h) and 77.6 ± 1.5% (72 h).

Consider `CCOc1cc(CC(=O)N[C@@H](CC(C)C)c2ccccc2N2CCCCC2)ccc1C(=O)O` [Repaglinide] + CCCCNC(=O)OCC#CI [3-iodo-2-propynyl butylcarbamate (IPBC)], for which the growth yield came to 104 ± 7.3% (40 h) and 104 ± 4.8% (72 h).

In the case of `Cc1cccc(CN2CCN(C(c3ccccc3)c3ccc(Cl)cc3)CC2)c1` (stereo not given) [Meclozine dihydrochloride] + CCCCNC(=O)OCC#CI [3-iodo-2-propynyl butylcarbamate (IPBC)], the growth yield worked out at 3.02 ± 1.1% (40 h) and 3.78 ± 0.63% (72 h).

As to `CN1CCN(C(c2ccccc2)c2ccc(Cl)cc2)CC1` (stereo not given) [Chlorcyclizine hydrochloride] + CCCCNC(=O)OCC#CI [3-iodo-2-propynyl butylcarbamate (IPBC)], the growth yield was found to be 76.9 ± 1.6% (40 h) and 91.6 ± 2.6% (72 h).

Regarding `CN1CCCN(C(c2ccccc2)c2ccc(Cl)cc2)CC1` (stereo not given) [Homochlorcyclizine dihydrochloride] + CCCCNC(=O)OCC#CI [3-iodo-2-propynyl butylcarbamate (IPBC)], the growth yield reads like this: (40 h) 58.5 ± 2.2%; (72 h) 89.9 ± 1.6%.

As to `O=C(Nc1ccccc1)OCC(CN1CCCCC1)OC(=O)Nc1ccccc1` (stereo not given) [Diperodon hydrochloride] + CCCCNC(=O)OCC#CI [3-iodo-2-propynyl butylcarbamate (IPBC)], the growth yield reads like this: (40 h) 77.4 ± 4.3%; (72 h) 96.9 ± 1.7%.

On to `CCC1(c2cccc(O)c2)CCCCN(C)C1` (stereo not given) [Meptazinol hydrochloride] + CCCCNC(=O)OCC#CI [3-iodo-2-propynyl butylcarbamate (IPBC)], for which the growth yield (40 h) was found to be 89.7 ± 3.6% and the growth yield (72 h) was determined as 92.5 ± 2.7%.

Turning to `O=C(O)c1cn(-c2ccc(F)cc2)c2cc(N3CCNCC3)c(F)cc2c1=O` [Sarafloxacin] + CCCCNC(=O)OCC#CI [3-iodo-2-propynyl butylcarbamate (IPBC)], the growth yield runs as follows: (40 h) 81.2 ± 6.8%; (72 h) 98.2 ± 5.5%.

For `O=c1[nH]c2ccccc2n1CCCN1CCC(n2c(=O)[nH]c3cc(Cl)ccc32)CC1` [Domperidone] + CCCCNC(=O)OCC#CI [3-iodo-2-propynyl butylcarbamate (IPBC)], the growth yield reads like this: (40 h) 63.5 ± 2.9%; (72 h) 91.8 ± 2.4%.

Consider `O=C1NCCN1CCN1CCC(c2cn(-c3ccc(F)cc3)c3ccc(Cl)cc23)CC1` [Sertindole] + CCCCNC(=O)OCC#CI [3-iodo-2-propynyl butylcarbamate (IPBC)], for which the growth yield is, setting by setting: (40 h) 5.24 ± 0.79%; (72 h) 3.46 ± 0.1%.

`CCNCC(O)c1cccc(O)c1` (stereo not given) [Etilefrine hydrochloride] + CCCCNC(=O)OCC#CI [3-iodo-2-propynyl butylcarbamate (IPBC)]: the growth yield was determined as 96.9 ± 3.5% (40 h) and 98.1 ± 2.4% (72 h).

Turning to `CC(=O)OCC(=O)[C@@]1(O)CC[C@H]2[C@@H]3CCC4=CC(=O)C=C[C@]4(C)[C@@]3(F)[C@@H](O)C[C@@]21C` [Isoflupredone acetate] + CCCCNC(=O)OCC#CI [3-iodo-2-propynyl butylcarbamate (IPBC)], the growth yield is, setting by setting: (40 h) 87.8 ± 2.1%; (72 h) 91.7 ± 1.1%.

Turning to `c1ccc2c(CC3=NCCN3)cccc2c1` [Naphazoline hydrochloride] + CCCCNC(=O)OCC#CI [3-iodo-2-propynyl butylcarbamate (IPBC)], the growth yield by setting is: (40 h) 87 ± 1.9%; (72 h) 91.9%.

For the compound `C#CCN(C)Cc1ccccc1` [Pargyline hydrochloride] + CCCCNC(=O)OCC#CI [3-iodo-2-propynyl butylcarbamate (IPBC)], the growth yield runs as follows: (40 h) 89.3 ± 4.5%; (72 h) 95.5 ± 2.4%.

As for `CN(C/C=C/C#CC(C)(C)C)Cc1cccc2ccccc12` [Terbinafine] + CCCCNC(=O)OCC#CI [3-iodo-2-propynyl butylcarbamate (IPBC)], the growth yield by setting is: (40 h) 3.18 ± 0.64%; (72 h) 2.94 ± 0.42%.

Turning to `CN(Cc1ccc(C(C)(C)C)cc1)Cc1cccc2ccccc12` [Butenafine Hydrochloride] + CCCCNC(=O)OCC#CI [3-iodo-2-propynyl butylcarbamate (IPBC)], the growth yield is, setting by setting: (40 h) 4.13%; (72 h) 2.73%.

For the compound `CN(C/C=C/c1ccccc1)Cc1cccc2ccccc12` [Naftifine hydrochloride] + CCCCNC(=O)OCC#CI [3-iodo-2-propynyl butylcarbamate (IPBC)], the growth yield was 13.2 ± 3% (40 h) and 50 ± 2.2% (72 h).

Turning to `OC(CCN1CCCCC1)(c1ccccc1)C1CCCCC1` (stereo not given) [Trihexyphenidyl-D,L Hydrochloride] + CCCCNC(=O)OCC#CI [3-iodo-2-propynyl butylcarbamate (IPBC)], the growth yield (40 h) was 101 ± 16% and the growth yield (72 h) stood at 102 ± 8.6%.

Consider `COC(=O)Nc1nc2cc(C(=O)c3cccs3)ccc2[nH]1` [Nocodazole] + CCCCNC(=O)OCC#CI [3-iodo-2-propynyl butylcarbamate (IPBC)], for which the growth yield (40 h) was 107 ± 2.9% and the growth yield (72 h) came to 109 ± 1.1%.

As for `CN(C)CCCOc1nn(Cc2ccccc2)c2ccccc12` [Benzydamine hydrochloride] + CCCCNC(=O)OCC#CI [3-iodo-2-propynyl butylcarbamate (IPBC)], the growth yield by setting is: (40 h) 65.8 ± 2.2%; (72 h) 88.4 ± 2.2%.
